PAFAH1B2 FP inh = PAFAH1B2 enzyme inhibitors, primary screen, biochemical, fluorescence polarization, human; Platelet-activating factor acetylhydrolase IB subunit alpha2 (Homo sapiens), P68402; recombinant PAFAH1B2, FP-rhodamine activity probe; inhibition, % at 3.39 µM; actives 1.2% (n = 340,000); AID 492953, 2010;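 active = inhibition above the mean of all tested compounds plus 3 SD, cut at about 24% in these data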;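 note: 0% = enzyme with DMSO and 100% = wells lacking PAFAH1B2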
eLon inh = inhibitors of E. coli Lon protease, primary screen, biochemical, fluorescence polarization. AID 602123, 2011. purified E. coli Lon protease. actives 0.42% (n = 360,000). inhibition, % at 7.94 µM; in the data active = inhibition above about 13%, passing the limit was not always enough;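 note: 0% = enzyme with probe and DMSO and 100% = no enzyme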
Target sequence (P0A9M0 whole entry, looked up): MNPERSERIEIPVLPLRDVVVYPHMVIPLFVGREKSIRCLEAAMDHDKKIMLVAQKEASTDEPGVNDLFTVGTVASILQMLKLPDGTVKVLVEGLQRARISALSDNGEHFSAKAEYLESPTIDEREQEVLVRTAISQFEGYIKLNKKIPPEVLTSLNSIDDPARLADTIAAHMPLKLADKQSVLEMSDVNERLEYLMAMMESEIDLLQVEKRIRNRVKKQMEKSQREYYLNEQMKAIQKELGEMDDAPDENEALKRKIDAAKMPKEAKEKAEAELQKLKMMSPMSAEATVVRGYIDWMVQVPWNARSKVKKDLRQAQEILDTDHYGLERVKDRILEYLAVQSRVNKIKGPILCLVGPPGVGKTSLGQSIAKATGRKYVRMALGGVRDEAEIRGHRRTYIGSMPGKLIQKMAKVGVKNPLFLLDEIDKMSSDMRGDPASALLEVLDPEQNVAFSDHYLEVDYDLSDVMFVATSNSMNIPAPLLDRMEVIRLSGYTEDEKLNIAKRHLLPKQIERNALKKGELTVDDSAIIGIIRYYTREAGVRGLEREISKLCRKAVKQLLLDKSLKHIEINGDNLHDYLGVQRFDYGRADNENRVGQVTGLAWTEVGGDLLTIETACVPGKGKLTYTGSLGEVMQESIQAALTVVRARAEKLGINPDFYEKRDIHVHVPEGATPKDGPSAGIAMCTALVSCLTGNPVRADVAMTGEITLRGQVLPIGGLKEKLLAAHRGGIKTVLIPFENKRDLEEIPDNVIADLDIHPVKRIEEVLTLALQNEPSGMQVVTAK
pPAFAH FP inh = pPAFAH enzyme inhibitors, primary screen, biochemical, fluorescence polarization, human | Platelet-activating factor acetylhydrolase (Homo sapiens), Q13093 | recombinant pPAFAH, FP-rhodamine probe fluorescence polarization | inhibition, % at 3.39 µM | actives 1.5% (n = 330,000);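 active = inhibition above the mean inhibition across the screen plus 3 SD, cut at about 25% in these data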;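 note: inhibitors block binding of the rhodamine activity-based probe so polarization drops; 0% = enzyme with DMSO and 100% = wells lacking pPAFAH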
PAFAH2 inh = PAFAH2 enzyme inhibitors, primary screen, biochemical, fluorescence polarization, human. recombinant PAFAH2, FP-rhodamine activity probe. inhibition, % at 3.39 µM. actives 0.99% (n = 340,000);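 active = inhibition above the mean over all tested compounds plus 3 SD, cut at about 30% in these data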;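 note: inhibitors block probe labeling of enzyme so polarization drops; 0% = enzyme with DMSO and 100% = wells lacking PAFAH2 protein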
Rin1 Abl inh = inhibitors of Rin1-Abl protein binding, primary screen, biochemical, TR-FRET | Tyrosine-protein kinase ABL1 (Homo sapiens) + Ras and Rab interactor 1 (Homo sapiens), … | inhibition, % at 7.35 µM | actives 0.4% (n = 360,000); in the data active = inhibition above about 5%, passing the limit was not always enough
PAFAH1B3 FP inh = PAFAH1B3 enzyme inhibitors, primary screen, biochemical, fluorescence polarization, human; Platelet-activating factor acetylhydrolase IB subunit alpha1 (Homo sapiens), Q15102; recombinant PAFAH1B3, FP-rhodamine probe; inhibition, % at 3.39 µM; actives 0.28% (n = 340,000); AID 492972, 2010;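 active = inhibition above the screen-wide average of all tested compounds plus 3 SD, cut at about 25% in these data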;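 note: 0% = enzyme with DMSO only and 100% = wells lacking PAFAH1B3 protein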
pPAFAH FP conf = pPAFAH (PLA2G7) enzyme inhibitors, confirmation, biochemical, fluorescence polarization, human. shares compounds with pPAFAH FP inh. recombinant pPAFAH, FP-Rh probe fluorescence polarization. inhibition, % at 3.39 µM. actives 72% (n = 2,300);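 active = mean inhibition of the triplicate above the hit cutoff set for the earlier primary screen, cut at about 25% in these data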;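 note: 0% = enzyme with DMSO and 100% = wells lacking pPAFAH enzyme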
* hit, by the source's call; / = no result shown. An excerpt weighted towards active compounds, which were near 3.1% of everything screened.

SMILES	PAFAH1B2 FP inh	eLon inh	pPAFAH FP inh	PAFAH2 inh	Rin1 Abl inh	PAFAH1B3 FP inh	pPAFAH FP conf
O=C(CN1C(=O)/C(=C\c2ccco2)SC1=S)Nc1ccc(O)cc1C(=O)O	2	-25	42*	20	0	11	11
CN1CCN(CCCN2c3ccccc3Sc3ccc(Cl)cc32)CC1	1	-5	45*	5	4	8	42*
O=C(COC(=O)CN1C(=O)c2ccccc2C1=O)Nc1ccccc1	5	7	5	5	-1	11	/
Cc1ccc(SCCC(=O)Nc2ccc(OCc3ccccc3)cc2)cc1	0	-6	6	-1	-3	-2	/
COc1ccc(CCNC(=O)c2cc(-c3ccco3)nc3ccccc23)cc1	/	/	36*	/	/	/	15
CCC(=O)N1CCCC(C)(C(=O)Nc2ccc(C)c(C)c2)C1 (stereo unspecified)	/	3	/	/	-4	/	/
Cc1c(C(=O)NNC(=O)c2ccccc2O)oc2ccc(Br)cc12	2	-19	58*	6	0	6	70*
N#C/C(=C/c1ccc(O)c(O)c1)c1nc2ccccc2[nH]1	45*	-230	63*	62*	1	58*	79*
COc1ccc(Cl)cc1NC(=O)C(C)N1CCN(c2ccccn2)CC1 (stereo unspecified)	1	9	3	0	4	1	/
O=C(O)COc1ccc(/C=C2/SC(=S)N(Cc3ccccc3)C2=O)cc1	4	-19	54*	12	-4	9	19
O=C(OCC(=O)c1ccc[nH]1)c1ccccc1	3	-1	2	14	-1	-1	/
O=c1cc(CO)oc(C(Nc2ccccn2)c2ccc(F)cc2)c1O (stereo unspecified)	10	-3	2	9	3	3	/
Cc1cccc(-n2cc(-c3ccccc3)c3c(NN4CCOCC4)ncnc32)c1	0	0	75*	-1	-1	-3	12
CC1=C(C(=O)N(C(C)C)C(C)C)CC(CC(=O)NCCCN(C)C)C(=O)N1CCCN1CCCC1=O (stereo unspecified)	/	-2	/	/	1	/	/
Cc1cc(C(=O)OCC(=O)NC2CCS(=O)(=O)C2)c2ccccc2n1 (stereo unspecified)	6	-3	0	1	-3	10	/
O=C(COC(=O)/C=C/c1ccc2c(c1)OCO2)NCc1ccc(F)cc1	/	6	/	/	-3	/	/
CN1CCN(S(=O)(=O)c2ccc(-c3ccc(Cl)cc3)cc2)CC1	2	-6	-1	-3	1	-2	/
COC/C=C/C1=CC2=CC(=O)C(C)(OC(=O)C3CCCC3)C(=O)C2=CO1 (stereo unspecified)	-5	6	24	16	3	6	/
O=C(COC(=O)/C=C/c1cccc(Cl)c1)Nc1c(F)cccc1F	1	-7	1	2	1	2	/
CCCC1Nc2ccc(C(=O)O)cc2C2C=CCC12 (stereo unspecified)	18	13	46*	44*	3	32*	31*
O=C(NCc1ccco1)C1CCCN(c2nnc(-n3cccc3)s2)C1 (stereo unspecified)	-4	6	3	2	0	1	/
Cn1cc(/C=C2\SC(=O)NC2=S)c2ccccc21	11	1	18	18	-3	9	/
CCOc1ccc(OCCC(=O)OCC(=O)Nc2ccc(N3CCOCC3)cc2)cc1	-7	-6	35*	-15	0	11	23
Cc1cc(C)c2c(c1)NC(C(=O)O)C1CC=CC21 (stereo unspecified)	19	-11	68*	50*	0	10	33*
Nc1ccc2nc(-c3cccc(-c4nc5ccc(N)cc5[nH]4)n3)[nH]c2c1	32*	1	35*	13	1	30*	54*
SMILES	PAFAH1B2 FP inh	eLon inh	pPAFAH FP inh	PAFAH2 inh	Rin1 Abl inh	PAFAH1B3 FP inh	pPAFAH FP conf
CCC[C@H]1CC(=O)C=C(c2ccc(OC)cc2)ON1C(=O)OC(C)(C)C	-2	1	/	7	-1	16	/
Cc1ccc(NC(=S)N(CCN(C)C)C(C)c2ccco2)cc1C (stereo unspecified)	0	-9	38*	8	-2	4	2
Cc1cccc(N2CCN(C(=O)c3ccc4nc(N5CCCCC5)sc4c3)CC2)c1C	0	1	40*	-2	0	-3	9
COc1cccc(NC(=O)Nc2nc(-c3ccc(OC)c(OC)c3)cs2)c1	15	7	36*	2	-3	21	14
C[C@H](CO)N1C[C@H](C)[C@@H](CN(C)C(=O)Nc2ccc(C(F)(F)F)cc2)Oc2ccc(NS(=O)(=O)c3ccc(F)cc3)cc2C1=O	11	10	61*	9	3	9	59*
Cc1c(Br)c(=O)oc2c(Br)c(O)c(O)cc12	51*	-9	63*	83*	-1	47*	81*
COc1ccc(S(=O)(=O)NCCOc2cccc3cccnc23)cc1OC	-2	0	/	2	0	-1	/
Cc1cc(C(=O)CCl)c(C)n1CCc1ccccc1	/	/	54*	/	/	/	4
COc1cccc(NC(=O)CCC2CCN(C(=O)c3sccc3C)CC2)c1	2	-8	3	4	1	7	/
COc1cnc(-c2ccccn2)nc1Oc1ccccc1Cl	2	-9	6	-2	-6	6	/
C[C@H](CO)N1C[C@H](C)[C@@H](CN(C)C(=O)Nc2ccc(C(F)(F)F)cc2)Oc2ccc(NS(=O)(=O)c3ccccc3)cc2C1=O	4	-1	76*	2	1	0	68*
CCOC(=O)C1CCCN(C(=O)c2cc(-c3ccco3)nc3ccccc23)C1 (stereo unspecified)	3	5	49*	20	3	6	40*
CC1CCN(C(=O)COC(=O)/C=C/c2ccc([N+](=O)[O-])cc2)CC1	6	-9	7	28	-1	6	/
O=c1c(-c2c(O)cc(O)c3c(=O)cc(-c4ccc(O)cc4)oc23)c(-c2ccc(O)cc2)oc2cc(O)cc(O)c12	17	-9	66*	21	7	44*	68*
O=C(NNC(=O)C1CCN(c2ncccn2)CC1)c1ccncc1	1	10	4	-1	3	6	/
